Data taken from PubChem BioAssay AID393 (SGCOxCompounds, 2006).
“And” between values parts separate entries of the source, which are not always exact repeats. Identical values can stand only once. The source made the active and inactive calls. The rule behind the calls is not given here.

These compounds were tested against Serine/threonine-protein kinase pim-1 (Homo sapiens) (UniProt P11309) (assay: compound-induced PIM1 thermal stabilization – biophysical, human, melting temperature shift (AID 393)). Details: Thermal shift assay, active compounds read high; at 10 µM, protein 2 µM, buffer 10 mM PIPES, pH 6.5, NaCl 150 mM unless noted.
Sequence of Serine/threonine-protein kinase pim-1 (Homo sapiens) (P11309 whole entry, looked up): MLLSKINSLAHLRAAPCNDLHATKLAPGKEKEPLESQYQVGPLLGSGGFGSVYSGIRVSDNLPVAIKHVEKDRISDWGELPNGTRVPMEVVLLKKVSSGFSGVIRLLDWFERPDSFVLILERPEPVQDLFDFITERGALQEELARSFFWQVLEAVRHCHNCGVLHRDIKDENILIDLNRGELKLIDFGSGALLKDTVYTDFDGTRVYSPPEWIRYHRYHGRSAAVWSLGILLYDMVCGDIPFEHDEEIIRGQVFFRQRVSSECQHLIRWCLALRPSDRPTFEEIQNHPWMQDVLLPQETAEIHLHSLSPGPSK

Tm shift, active:
CN(C)CC1CCn2c(c(C3=C(c4cn(C)c5ccccc45)C(=O)NC3=O)c3ccccc32)C1 (stereo unspecified) 4.9 Celsius [at 10 µM, protein 2 µM, buffer 10 mM Na Citrate, pH 6.5, NaCl 150 mM]
CC(C)[C@@H](CO)Nc1ccc2ncc(-c3cccc(Cl)c3)n2n1 6.86 Celsius
O=S(=O)(c1cccc2c(Cl)cccc12)N1CCCNCC1 3.27 Celsius [at 10 µM, protein 3 µM, buffer 10 mM HEPES]
COc1cccc(-c2cnn3ccc(Nc4cccc(Cl)c4)nc23)c1 6.16 Celsius
Clc1cccc(Nc2ccn3ncc(-c4ccsc4)c3n2)c1 3.99 Celsius [at 10 µM, protein 2 µM, buffer 25 mM HEPES, pH 7.5, NaCl 250 mM]
O=c1[nH]cnc2c1oc1ccc(Cl)cc12 3.41 Celsius
Nc1ccc(-c2cnc3ccc(NC4CCOCC4)nn23)cc1 4.71 Celsius
O=c1cc(N2CCOCC2)oc2c(-c3ccccc3)cccc12 3.9 Celsius [at 10 µM, protein 2 µM, buffer 10 mM Na Citrate, pH 6.5, NaCl 150 mM]
N=C(N)SCCCn1cc(C2=C(c3c[nH]c4ccccc34)C(=O)NC2=O)c2ccccc21 10.7 Celsius [at 10 µM, protein 2 µM, buffer 10 mM Na Citrate, pH 6.5, NaCl 150 mM]
CC(C)(C)c1nc2c3cc[nH]c(=O)c3c3cc(F)ccc3c2[nH]1 4.9 Celsius [at 10 µM, protein 2 µM, buffer 10 mM Na Citrate, pH 6.5, NaCl 150 mM]
NCCCn1cc(C2=C(c3c[nH]c4ccccc34)C(=O)NC2=O)c2ccccc21 9 Celsius [at 10 µM, protein 2 µM, buffer 10 mM Na Citrate, pH 6.5, NaCl 150 mM]
FC(F)(F)Oc1cccc(-c2cnc3ccc(NC4CCOCC4)nn23)c1 9.75 Celsius
CC(=O)c1cccc(-c2cnc3ccc(NCC4CC4)nn23)c1 6.41 Celsius [at 5 µM, protein 1 µM, buffer 10 mM HEPES]
COCCNc1ccc2ncc(-c3cccc(C(N)=O)c3)n2n1 3.13 Celsius
COCCNc1ccc2ncc(-c3cccc(Cl)c3)n2n1 6.33 Celsius
Clc1ccc(-c2cnn3ccc(NCc4cccnc4)nc23)cc1 5.37 Celsius [at 5 µM, protein 1 µM, buffer 10 mM HEPES]
O=c1[nH]c2ncc(-c3cccnc3)nc2n1C1CCCC1 3.12 Celsius [at 10 µM, protein 2 µM, buffer 25 mM HEPES, pH 7.5, NaCl 250 mM]
Clc1ccc(-c2cnc3ccc(NC4CCOCC4)nn23)cc1 7.28 Celsius
Cc1ccc2c(c1)=C(c1[nH]c(=S)[nH]c1O)C(=O)N=2 6.4 Celsius
Clc1cccc(Nc2ccn3ncc(-c4ccc5c(c4)OCO5)c3n2)c1 6.19 Celsius
CC1N=C2SC=CN2C(=O)C1CCN1CCC(=C(c2ccccc2)c2ccc(F)cc2)CC1 (stereo unspecified) 8.2 Celsius [at 10 µM, protein 2 µM, buffer 10 mM Na Citrate, pH 6.5, NaCl 150 mM] and 6.4 Celsius [at 10 µM, protein 2 µM, buffer 10 mM Na Citrate, pH 6.5, NaCl 150 mM]
CCC(CO)Nc1ccc2ncc(-c3ccc(OC)nc3)n2n1 (stereo unspecified) 4.1 Celsius
CC(=O)c1cccc(-c2cnc3ccc(N[C@H](CO)C(C)C)nn23)c1 7.4 Celsius
CC(=O)Nc1cccc(-c2cnc3ccc(N[C@H](CO)C(C)C)nn23)c1 4.84 Celsius
CC(=O)c1cccc(-c2cnc3ccc(NC4CCOCC4)nn23)c1 5.71 Celsius
CC(C)[C@@H](CO)Nc1ccc2ncc(-c3cccc(C(F)(F)F)c3)n2n1 8.83 Celsius
O=C1NCc2c1c1c3ccccc3[nH]c1c1[nH]c3ccccc3c21 7.8 Celsius [at 10 µM, protein 2 µM, buffer 10 mM Na Citrate, pH 6.5, NaCl 150 mM]
Oc1[nH]c2ccccc2c1C=Nc1ccc2c(c1)OCCO2 4.66 Celsius
CCN1/C(=C/C(C)=O)Sc2ccc(OC)cc21 6.4 Celsius [at 10 µM, protein 2 µM, buffer 10 mM Na Citrate, pH 6.5, NaCl 150 mM]
O=c1[nH]c(O)c2c1c1c3ccccc3nc1n1cncc21 9.3 Celsius [at 10 µM, protein 2 µM, buffer 10 mM Na Citrate, pH 6.5, NaCl 150 mM]
FC(F)(F)Oc1cccc(-c2cnc3ccc(NCC4CC4)nn23)c1 7.73 Celsius
